Laboratory results taken from the supplement of paper PMC10849652.
The full data set covers some 8,800 targets. This sample favours those with a hit. About 0.5% of all pairs of compound and target were hits. Values without a mark were called inactive.

These targets were tested with O=C(CCCCCCC(=O)Nc1ccccc1)NO [vorinostat] (assay: log2 fold change, soluble protein after heating vs DMSO (PISA); higher = thermal stabilisation; K562 lysate, 10 uM; active = over 0.2 and 3.5 SD of the protein, either way, in both replicates (recomputed)).
Outline: (§1)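 The values are log-two fold changes in thermal stability compared with solvent controls and come from duplicates. They were obtained by TMTpro 16plex LC-MS/MS, with channel sums equalised, on the supernatant after 21,000xg for 90 min. That supernatant came from crude K562 extract at 1 mg/mL protein treated with 10 μM compound for 30 min, heated for 3 min across 48°C-58°C, pooled and brought to 0.5% NP-40 at 4°C.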

Chain of UniProt Q8NBX0 (Q8NBX0 whole entry, looked up): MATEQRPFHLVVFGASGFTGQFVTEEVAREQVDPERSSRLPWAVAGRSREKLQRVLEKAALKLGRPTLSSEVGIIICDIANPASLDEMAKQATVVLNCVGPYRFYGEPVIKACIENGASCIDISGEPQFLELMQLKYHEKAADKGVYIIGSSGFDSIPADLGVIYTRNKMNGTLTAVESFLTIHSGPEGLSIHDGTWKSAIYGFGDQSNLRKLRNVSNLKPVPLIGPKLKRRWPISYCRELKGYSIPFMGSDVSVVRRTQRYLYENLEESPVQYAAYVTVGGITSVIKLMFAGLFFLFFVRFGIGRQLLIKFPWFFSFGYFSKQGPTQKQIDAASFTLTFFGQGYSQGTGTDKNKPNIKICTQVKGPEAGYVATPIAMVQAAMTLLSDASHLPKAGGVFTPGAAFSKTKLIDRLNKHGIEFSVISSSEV
Chain of UniProt Q9P0K7 (Q9P0K7 whole entry, looked up): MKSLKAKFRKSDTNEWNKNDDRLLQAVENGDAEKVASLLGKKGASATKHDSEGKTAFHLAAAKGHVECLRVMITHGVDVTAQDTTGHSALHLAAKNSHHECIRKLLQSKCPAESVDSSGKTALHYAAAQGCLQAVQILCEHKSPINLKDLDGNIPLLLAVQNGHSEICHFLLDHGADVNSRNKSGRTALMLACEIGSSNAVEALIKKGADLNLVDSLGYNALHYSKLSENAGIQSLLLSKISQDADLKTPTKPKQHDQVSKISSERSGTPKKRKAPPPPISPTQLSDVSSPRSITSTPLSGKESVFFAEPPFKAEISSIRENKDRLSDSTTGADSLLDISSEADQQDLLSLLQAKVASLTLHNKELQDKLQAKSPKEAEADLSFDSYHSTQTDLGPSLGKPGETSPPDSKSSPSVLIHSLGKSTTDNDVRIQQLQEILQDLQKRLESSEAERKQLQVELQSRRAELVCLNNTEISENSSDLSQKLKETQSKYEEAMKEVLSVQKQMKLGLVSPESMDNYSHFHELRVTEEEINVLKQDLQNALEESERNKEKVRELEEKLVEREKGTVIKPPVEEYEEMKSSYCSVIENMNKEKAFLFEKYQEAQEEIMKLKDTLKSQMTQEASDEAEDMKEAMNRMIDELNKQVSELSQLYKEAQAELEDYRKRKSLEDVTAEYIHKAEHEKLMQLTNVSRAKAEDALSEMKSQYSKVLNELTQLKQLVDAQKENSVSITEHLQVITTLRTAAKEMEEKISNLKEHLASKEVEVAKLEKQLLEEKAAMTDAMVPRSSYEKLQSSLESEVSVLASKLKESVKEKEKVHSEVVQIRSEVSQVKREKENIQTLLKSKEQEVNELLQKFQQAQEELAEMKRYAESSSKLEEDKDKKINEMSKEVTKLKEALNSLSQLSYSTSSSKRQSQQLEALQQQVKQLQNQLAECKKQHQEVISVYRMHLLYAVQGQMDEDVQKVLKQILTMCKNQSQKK
Chain of UniProt Q5HYI8 (Q5HYI8 whole entry, looked up): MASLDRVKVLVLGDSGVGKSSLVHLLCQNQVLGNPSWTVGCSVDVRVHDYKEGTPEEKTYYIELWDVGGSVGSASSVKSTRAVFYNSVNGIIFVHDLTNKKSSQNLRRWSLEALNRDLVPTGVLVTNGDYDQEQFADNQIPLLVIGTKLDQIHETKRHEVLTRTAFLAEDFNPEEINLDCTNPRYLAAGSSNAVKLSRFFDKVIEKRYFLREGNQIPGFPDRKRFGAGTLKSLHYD
Chain of UniProt P35249 (P35249 whole entry, looked up): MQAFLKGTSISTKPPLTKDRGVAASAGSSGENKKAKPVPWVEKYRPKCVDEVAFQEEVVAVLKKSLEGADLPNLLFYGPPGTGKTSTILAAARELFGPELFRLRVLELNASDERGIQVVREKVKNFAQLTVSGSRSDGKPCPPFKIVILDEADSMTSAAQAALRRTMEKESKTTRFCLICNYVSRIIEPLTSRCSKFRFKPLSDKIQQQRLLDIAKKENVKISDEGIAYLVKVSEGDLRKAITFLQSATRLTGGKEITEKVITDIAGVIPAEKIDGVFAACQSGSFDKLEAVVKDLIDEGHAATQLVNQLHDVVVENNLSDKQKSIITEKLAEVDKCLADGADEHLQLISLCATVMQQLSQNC
Chain of UniProt P61586 (P61586 whole entry, looked up): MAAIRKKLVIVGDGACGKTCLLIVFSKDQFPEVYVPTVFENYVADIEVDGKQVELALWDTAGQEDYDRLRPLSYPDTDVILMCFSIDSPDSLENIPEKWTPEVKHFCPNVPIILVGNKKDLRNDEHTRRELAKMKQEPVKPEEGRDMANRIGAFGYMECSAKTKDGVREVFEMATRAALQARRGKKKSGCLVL
Chain of UniProt Q8IYW5 (Q8IYW5 whole entry, looked up): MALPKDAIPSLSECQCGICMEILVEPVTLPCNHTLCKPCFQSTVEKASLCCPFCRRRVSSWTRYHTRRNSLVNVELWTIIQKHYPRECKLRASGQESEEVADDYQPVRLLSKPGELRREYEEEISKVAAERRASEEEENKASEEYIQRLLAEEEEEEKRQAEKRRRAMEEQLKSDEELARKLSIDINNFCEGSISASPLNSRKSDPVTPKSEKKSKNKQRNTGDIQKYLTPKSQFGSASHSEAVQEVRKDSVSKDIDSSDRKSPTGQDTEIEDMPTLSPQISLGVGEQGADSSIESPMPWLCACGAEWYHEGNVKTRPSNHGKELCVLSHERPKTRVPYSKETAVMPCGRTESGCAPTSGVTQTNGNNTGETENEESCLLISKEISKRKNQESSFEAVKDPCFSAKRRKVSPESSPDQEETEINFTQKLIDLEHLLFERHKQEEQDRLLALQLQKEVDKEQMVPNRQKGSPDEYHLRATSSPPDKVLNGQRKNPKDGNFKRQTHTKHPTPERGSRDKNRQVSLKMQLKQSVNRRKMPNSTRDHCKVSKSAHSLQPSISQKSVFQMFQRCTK
Chain of UniProt P53611 (P53611 whole entry, looked up): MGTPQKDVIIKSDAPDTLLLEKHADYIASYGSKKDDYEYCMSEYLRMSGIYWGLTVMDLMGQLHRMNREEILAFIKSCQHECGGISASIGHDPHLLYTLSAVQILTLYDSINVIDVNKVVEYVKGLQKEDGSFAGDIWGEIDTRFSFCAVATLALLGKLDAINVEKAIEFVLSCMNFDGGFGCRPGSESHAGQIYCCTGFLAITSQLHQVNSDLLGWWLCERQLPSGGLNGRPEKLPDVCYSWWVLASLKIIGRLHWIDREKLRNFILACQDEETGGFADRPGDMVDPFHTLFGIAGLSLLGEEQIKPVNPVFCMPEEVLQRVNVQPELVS
Chain of UniProt Q6PCD5 (Q6PCD5 whole entry, looked up): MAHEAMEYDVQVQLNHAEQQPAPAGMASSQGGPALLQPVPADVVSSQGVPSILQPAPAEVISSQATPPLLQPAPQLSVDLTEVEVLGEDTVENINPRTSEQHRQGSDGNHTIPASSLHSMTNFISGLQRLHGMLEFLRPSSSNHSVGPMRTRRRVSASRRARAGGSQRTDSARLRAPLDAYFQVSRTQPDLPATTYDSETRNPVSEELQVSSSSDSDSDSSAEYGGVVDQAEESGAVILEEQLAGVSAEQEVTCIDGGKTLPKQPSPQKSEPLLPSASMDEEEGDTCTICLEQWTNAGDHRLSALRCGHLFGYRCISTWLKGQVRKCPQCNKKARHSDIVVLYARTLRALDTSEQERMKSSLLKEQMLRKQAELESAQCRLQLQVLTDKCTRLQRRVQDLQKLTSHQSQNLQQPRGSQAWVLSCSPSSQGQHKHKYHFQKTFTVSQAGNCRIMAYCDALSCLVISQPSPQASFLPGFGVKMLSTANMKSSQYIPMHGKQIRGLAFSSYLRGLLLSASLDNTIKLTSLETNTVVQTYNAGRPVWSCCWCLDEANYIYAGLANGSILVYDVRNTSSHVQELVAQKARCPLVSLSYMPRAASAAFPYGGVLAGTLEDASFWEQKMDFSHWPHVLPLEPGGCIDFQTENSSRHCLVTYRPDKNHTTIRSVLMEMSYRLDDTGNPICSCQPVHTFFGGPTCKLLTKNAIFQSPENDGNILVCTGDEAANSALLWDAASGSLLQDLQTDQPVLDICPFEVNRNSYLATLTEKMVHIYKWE
Chain of UniProt P52756 (P52756 whole entry, looked up): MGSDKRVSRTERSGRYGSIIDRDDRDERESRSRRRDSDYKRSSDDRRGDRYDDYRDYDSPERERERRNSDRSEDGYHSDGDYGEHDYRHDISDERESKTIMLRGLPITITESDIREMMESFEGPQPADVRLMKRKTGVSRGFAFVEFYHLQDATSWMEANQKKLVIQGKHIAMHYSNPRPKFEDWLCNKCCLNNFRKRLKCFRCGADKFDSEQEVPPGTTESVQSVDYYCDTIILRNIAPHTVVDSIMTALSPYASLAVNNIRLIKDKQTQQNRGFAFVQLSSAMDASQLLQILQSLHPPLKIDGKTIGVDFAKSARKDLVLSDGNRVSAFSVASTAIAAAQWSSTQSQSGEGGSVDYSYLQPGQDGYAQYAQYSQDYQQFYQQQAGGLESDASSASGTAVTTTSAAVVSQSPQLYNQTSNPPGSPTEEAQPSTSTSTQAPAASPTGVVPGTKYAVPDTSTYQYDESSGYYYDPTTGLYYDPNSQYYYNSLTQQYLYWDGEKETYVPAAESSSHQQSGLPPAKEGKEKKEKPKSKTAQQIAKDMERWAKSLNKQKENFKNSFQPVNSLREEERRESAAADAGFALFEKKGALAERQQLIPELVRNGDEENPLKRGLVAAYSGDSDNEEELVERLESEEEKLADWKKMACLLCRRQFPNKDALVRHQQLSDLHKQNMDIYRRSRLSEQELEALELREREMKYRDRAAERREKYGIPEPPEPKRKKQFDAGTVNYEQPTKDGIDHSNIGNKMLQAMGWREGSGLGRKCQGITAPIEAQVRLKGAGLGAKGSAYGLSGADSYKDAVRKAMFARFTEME
Chain of UniProt Q9UL25 (Q9UL25 whole entry, looked up): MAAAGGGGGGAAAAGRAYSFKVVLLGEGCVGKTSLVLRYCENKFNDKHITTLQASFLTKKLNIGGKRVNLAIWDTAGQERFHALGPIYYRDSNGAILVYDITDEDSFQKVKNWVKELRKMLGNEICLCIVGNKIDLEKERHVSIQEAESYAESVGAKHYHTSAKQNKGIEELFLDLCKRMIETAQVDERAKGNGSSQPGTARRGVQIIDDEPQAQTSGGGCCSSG

| Target | log2 fold change |
| --- | --- |
| RAI14 isoform 2 (UniProt Q9P0K7) | -0.254 (active) |
| RAPGEF4 (UniProt Q8WZA2) | 0.143 |
| S100A6 (UniProt P06703) | 0.136 |
| SDHC (UniProt Q99643) | -0.196 |
| RAD54L2 (UniProt Q9Y4B4) | -0.487 (active) |
| RBSN (UniProt Q9H1K0) | 0.035 |
| RXRB isoform 3 (UniProt P28702) | -0.757 (active) |
| RNF2 (UniProt Q99496) | -0.037 |
| RFWD3 (UniProt Q6PCD5) | -0.444 (active) |
| RFC5 (UniProt P40937) | -0.492 (active) |
| SCCPDH (UniProt Q8NBX0) | 0.34 |
| RDH10 (UniProt Q8IZV5) | -0.007 |
| RAB27A (UniProt P51159) | -0.08 |
| RPN2 (UniProt P04844) | 0.118 |
| RPS6KA3 (UniProt P51812) | -0.384 |
| RBM5 (UniProt P52756) | -0.427 (active) |

| Target | log2 fold change |
| --- | --- |
| RAB21 (UniProt Q9UL25) | -0.235 |
| RPL36AL (UniProt Q969Q0) | 0.124 |
| RABGGTB (UniProt P53611) | -0.286 (active) |
| RBM22 (UniProt Q9NW64) | -0.23 (active) |
| RNF168 (UniProt Q8IYW5) | -0.313 |
| REXO4 (UniProt Q9GZR2) | -0.127 |
| RAC2 (UniProt P15153) | -0.25 (active) |
| RAD51C (UniProt O43502) | -0.386 (active) |
| RDH11 (UniProt Q8TC12) | 0.038 |
| RPTOR (UniProt Q8N122) | -0.337 (active) |
| QRSL1 (UniProt Q9H0R6) | -0.308 (active) |
| RABL3 (UniProt Q5HYI8) | -0.126 |
| RFC4 (UniProt P35249) | -0.423 (active) |
| RINT1 (UniProt Q6NUQ1) | -0.321 (active) |
| SEH1L isoform 1 (UniProt Q96EE3) | -0.001 |
| RHOA (UniProt P61586) | 0.064 |

The targets below were run with O=C(O)c1ccc2c(c1)nc(Nc1cccc(Cl)c1)c1ccncc12 [silmitasertib] in the same assay as above.
Outline: as §1

| Target | log2 fold change |
| --- | --- |
| RAI14 isoform 2 (UniProt Q9P0K7) | 0.022 |
| RAPGEF4 (UniProt Q8WZA2) | -0.09 |
| S100A6 (UniProt P06703) | -0.036 |
| SDHC (UniProt Q99643) | 0.048 |
| RAD54L2 (UniProt Q9Y4B4) | 0.04 |
| RBSN (UniProt Q9H1K0) | -0.032 |
| RXRB isoform 3 (UniProt P28702) | 0.168 |
| RNF2 (UniProt Q99496) | 0.021 |
| RFWD3 (UniProt Q6PCD5) | 0.061 |
| RFC5 (UniProt P40937) | 0.031 |
| SCCPDH (UniProt Q8NBX0) | -0.19 |
| RDH10 (UniProt Q8IZV5) | 0.006 |
| RAB27A (UniProt P51159) | 0.066 |
| RPN2 (UniProt P04844) | 0.008 |
| RPS6KA3 (UniProt P51812) | 0.362 |
| RBM5 (UniProt P52756) | 0.072 |

| Target | log2 fold change |
| --- | --- |
| RAB21 (UniProt Q9UL25) | -0.021 |
| RPL36AL (UniProt Q969Q0) | 0.011 |
| RABGGTB (UniProt P53611) | 0.006 |
| RBM22 (UniProt Q9NW64) | 0 |
| RNF168 (UniProt Q8IYW5) | 0.025 |
| REXO4 (UniProt Q9GZR2) | 0.05 |
| RAC2 (UniProt P15153) | 0.024 |
| RAD51C (UniProt O43502) | -0.003 |
| RDH11 (UniProt Q8TC12) | 0.022 |
| RPTOR (UniProt Q8N122) | 0.048 |
| QRSL1 (UniProt Q9H0R6) | 0.051 |
| RABL3 (UniProt Q5HYI8) | 0.445 |
| RFC4 (UniProt P35249) | 0.033 |
| RINT1 (UniProt Q6NUQ1) | 0.038 |
| SEH1L isoform 1 (UniProt Q96EE3) | -0.02 |
| RHOA (UniProt P61586) | -0.009 |
